UGM FP inh: blocks M. tuberculosis UGM enzyme; P9WIQ1; purified UGM, fluorescence polarization probe displacement; inhibition, % at 10 µM; hit rate 0.06% among 320,000; AID 504406; in the data active = inhibition above about 10%, passing the limit was not always enough
Target sequence (P9WIQ1 whole entry, looked up): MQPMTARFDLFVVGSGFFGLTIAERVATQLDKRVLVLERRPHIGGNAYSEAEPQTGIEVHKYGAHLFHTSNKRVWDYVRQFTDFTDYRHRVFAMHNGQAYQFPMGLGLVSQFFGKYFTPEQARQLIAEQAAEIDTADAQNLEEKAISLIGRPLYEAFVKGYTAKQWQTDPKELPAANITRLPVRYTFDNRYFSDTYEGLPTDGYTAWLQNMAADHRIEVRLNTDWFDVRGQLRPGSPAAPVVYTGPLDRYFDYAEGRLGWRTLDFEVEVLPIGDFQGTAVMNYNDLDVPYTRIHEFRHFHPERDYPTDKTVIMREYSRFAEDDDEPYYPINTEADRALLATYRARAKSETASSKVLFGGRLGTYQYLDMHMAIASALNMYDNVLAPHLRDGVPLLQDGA
Mtb betalactam: beta-lactam sensitization of Mtb H37Rv; AID 434955; inhibition, % at 25 µM; hit rate 0.27% among 330,000; M. tuberculosis H37Rv growth with meropenem, percent inhibition; call rule not given here;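 note: growth measured after seven days incubation then overnight dye step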
Rv3671c protease: inhibits the M. tuberculosis serine protease Rv3671c | P9WHR9 | inhibition, % at 5.96 µM | hit rate 0.048% among 320,000 | AID 2606; in the data active = inhibition above about 38%;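 note: extracellular domain of Rv3671c used as enzyme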
FBA Mtb inh: inhibits M. tuberculosis FBA enzyme. hit rate 2.3% among 360,000. purified M. tuberculosis FBA, fluorescence read-out. P9WQA3. inhibition, % at 1 µM
GDH-TPI counter-1: counter-screen for M. tuberculosis FBA inhibitors: GDH-TPI coupled enzymes. GDH-TPI coupled enzyme counterscreen, NADH absorbance. inhibition, % at 4.8 µM. hit rate 1.2% among 360,000. AID 588335; in the data active = inhibition above about 30%
FadD28 FP inh: blocks FadD28 binding to the bisubstrate probe. fluorescence polarization. hit rate 0.22% among 360,000. inhibition, % at 12.5 µM; in the data active = inhibition above about 8.5%, passing the limit was not always enough
Mtb FBA inh conf: confirmation of M. tuberculosis fructose-bisphosphate aldolase inhibitors; shares compounds with FBA Mtb inh; inhibition, % at 1 µM; hit rate 78% among 5,600; purified M. tuberculosis FBA, fluorescence read-out
GDH-TPI counter-2: GDH-TPI inhibition counter-screen for FBA inhibitors; GDH-TPI coupled enzyme counterscreen, fluorescence; inhibition, % at 1 µM; shares compounds with FBA Mtb inh; AID 652141; hit rate 81% among 5,600; in the data active = inhibition above about 10%
GDH-TPI DR: inhibits GDH-TPI coupling enzymes in dose response. shares compounds with FBA Mtb inh. GDH-TPI coupled enzyme assay, fluorescence, artifact counterscreen. IC50, µM. hit rate 79% among 170. AID 652145; call rule not given here
Numbers stand for hits; ! = not active in a repeat. A selection: hits, their analogues and other compounds. The true share with any hit is near 3.7%. Cut-off read from the data, not from the text of the source, unless noted: active = inhibition above about 27%; inactive = the rest.

`COc1cc(C)ccc1S(=O)(=O)NC(=O)C1(C)CCN1C(=O)Cc1ccc(C(C)(C)C)cc1` (stereo not drawn) gave FBA Mtb inh inactive, GDH-TPI counter-1 inactive and FadD28 FP inh inactive.
For Cc1c(C)c2cc(Cl)c(OCC(=O)NCCCN3CCCC3=O)cc2oc1=O the results were FBA Mtb inh 45, GDH-TPI counter-1 34, FadD28 FP inh inactive, Mtb FBA inh conf inactive, GDH-TPI counter-2 inactive and GDH-TPI DR 7.1.
N#Cc1nc(Cc2ccccc2)oc1N1CCC(C(N)=O)CC1 was read as UGM FP inh inactive, Mtb betalactam inactive, Rv3671c protease inactive, FBA Mtb inh inactive, GDH-TPI counter-1 inactive and FadD28 FP inh inactive.
`O=C(c1ccccc1)c1ccc(OCC(O)CN2CCOCC2)cc1` (stereo not drawn) gave UGM FP inh inactive, Mtb betalactam inactive, Rv3671c protease inactive, FBA Mtb inh 76.3, GDH-TPI counter-1 inactive, FadD28 FP inh inactive, Mtb FBA inh conf inactive, GDH-TPI counter-2 inactive and GDH-TPI DR inactive.
For CC1CN(C(=O)NCc2ccccc2)c2cc(Cl)ccc2O1 (stereo not drawn) the results were UGM FP inh inactive, Mtb betalactam inactive, FBA Mtb inh inactive, GDH-TPI counter-1 inactive and FadD28 FP inh inactive.
COc1cccc(OCc2cc(C(=O)N(C)C3CCCCC3)no2)c1 was read as FBA Mtb inh inactive, GDH-TPI counter-1 inactive and FadD28 FP inh inactive.
`CC(=O)N1CCCN(C(=O)c2ccc3nc(Cc4cccc(Cl)c4)oc3c2)CC1` gave UGM FP inh inactive, Mtb betalactam inactive, Rv3671c protease inactive, FBA Mtb inh inactive, GDH-TPI counter-1 inactive and FadD28 FP inh inactive.
Screening CN(C)c1ccc(NC(=O)C(=O)C2C(=O)Nc3ccccc32)cc1 (stereo not drawn) returned UGM FP inh inactive, Mtb betalactam inactive, Rv3671c protease inactive, FBA Mtb inh inactive, GDH-TPI counter-1 inactive and FadD28 FP inh inactive.
For CCOc1ccc(NS(=O)(=O)c2ccc3c(c2)N(C(C)=O)CCS3)cc1 the results were UGM FP inh inactive, Mtb betalactam inactive, Rv3671c protease inactive, FBA Mtb inh inactive, GDH-TPI counter-1 inactive and FadD28 FP inh inactive.
O=C(COC(=O)CC1CCS(=O)(=O)C1)Nc1ccc(F)cc1 (stereo not drawn) was read as UGM FP inh inactive, Mtb betalactam inactive, Rv3671c protease inactive, FBA Mtb inh inactive, GDH-TPI counter-1 inactive and FadD28 FP inh inactive.
For Oc1ccc(C2CNCCc3c2cc(O)c(O)c3Cl)cc1 (stereo not drawn) the results were UGM FP inh inactive, Mtb betalactam inactive, Rv3671c protease inactive, FBA Mtb inh 40!, GDH-TPI counter-1 inactive, FadD28 FP inh inactive, Mtb FBA inh conf inactive and GDH-TPI counter-2 inactive.
`COc1ccc(-c2[nH]ncc2CN(Cc2nccn2C)C(C)C)c(F)c1` gave UGM FP inh inactive, Mtb betalactam inactive, Rv3671c protease inactive, FBA Mtb inh inactive, GDH-TPI counter-1 inactive and FadD28 FP inh inactive.
Screening CCOC(=O)C1CCCN(c2ncnc3c2cnn3-c2ccc(OC)cc2)C1 (stereo not drawn) returned UGM FP inh inactive, Mtb betalactam inactive, Rv3671c protease inactive, FBA Mtb inh inactive, GDH-TPI counter-1 inactive and FadD28 FP inh inactive.
COc1ccc(/C=N/N=C2/NC(=O)C(CC(=O)NC(N)=O)S2)cc1 (stereo not drawn) was read as UGM FP inh inactive, Mtb betalactam inactive, Rv3671c protease inactive, FBA Mtb inh inactive, GDH-TPI counter-1 inactive and FadD28 FP inh inactive.
Screening c1cncc(C2Nc3ccccc3-c3nc4ccccc4n32)c1 (stereo not drawn) returned UGM FP inh inactive, Mtb betalactam inactive, Rv3671c protease inactive, FBA Mtb inh 36, GDH-TPI counter-1 inactive, FadD28 FP inh inactive, Mtb FBA inh conf 115 and GDH-TPI counter-2 92.
Screening CCn1ccnc1CN(C)Cc1cn[nH]c1-c1ccc(F)cc1F returned UGM FP inh inactive, Mtb betalactam inactive, Rv3671c protease inactive, FBA Mtb inh 90.5, GDH-TPI counter-1 inactive, FadD28 FP inh inactive, Mtb FBA inh conf inactive and GDH-TPI counter-2 inactive.
Screening CCOC(=O)N1CCN(C(=O)c2cn(CC(C)C)c(=O)c3c2c2ccccc2n3C)CC1 returned UGM FP inh inactive, Rv3671c protease inactive, FBA Mtb inh 31.4, GDH-TPI counter-1 inactive, FadD28 FP inh inactive, Mtb FBA inh conf 49.9 and GDH-TPI counter-2 46.6.
`Cc1ccc(C)c(N(C(=O)c2snc(C(N)=O)c2N)C(C(=O)NCC2CCCO2)c2cccs2)c1` (stereo not drawn) gave UGM FP inh inactive, Mtb betalactam inactive, Rv3671c protease inactive, FBA Mtb inh 36, GDH-TPI counter-1 inactive, FadD28 FP inh inactive, Mtb FBA inh conf inactive and GDH-TPI counter-2 inactive.
COc1ccc(Oc2ccc(N/C=C3/CCCC3=O)cc2)cc1 was read as Mtb betalactam inactive, Rv3671c protease inactive, FBA Mtb inh inactive, GDH-TPI counter-1 inactive and FadD28 FP inh inactive.
For CCCCn1c(-c2ccc(Cl)c(Cl)c2)nc2cc3[nH]c(=O)c(C(C)C)nc3cc21 the results were UGM FP inh inactive, Mtb betalactam inactive, Rv3671c protease inactive, FBA Mtb inh inactive, GDH-TPI counter-1 inactive and FadD28 FP inh inactive.
`O=C(COc1nnc2ccccn12)N1CCN(S(=O)(=O)c2ccccc2)CC1` gave UGM FP inh inactive, Mtb betalactam inactive, Rv3671c protease inactive, FBA Mtb inh 35, GDH-TPI counter-1 inactive, FadD28 FP inh inactive, Mtb FBA inh conf inactive and GDH-TPI counter-2 inactive.
`Cc1cccc(-c2cc3nc(C)cc(NCCCN(C)C)n3n2)c1` gave UGM FP inh inactive, Mtb betalactam inactive, Rv3671c protease inactive, FBA Mtb inh inactive, GDH-TPI counter-1 inactive and FadD28 FP inh inactive.
Screening Cc1cccc(C)c1NC(=O)CNC(=O)CCCN1C(=O)c2cccc3cccc(c23)C1=O returned UGM FP inh inactive, Mtb betalactam inactive, Rv3671c protease inactive, FBA Mtb inh inactive, GDH-TPI counter-1 inactive and FadD28 FP inh inactive.
Cc1ccc(NC(=O)c2cccc(S(=O)(=O)N(C)C3CCCCC3)c2)nc1 was read as UGM FP inh inactive, Mtb betalactam inactive, Rv3671c protease inactive, FBA Mtb inh inactive, GDH-TPI counter-1 inactive and FadD28 FP inh inactive.
Screening O=C(O)c1ccccc1NCCO returned UGM FP inh inactive, Mtb betalactam inactive, Rv3671c protease inactive, FBA Mtb inh 48, GDH-TPI counter-1 inactive, FadD28 FP inh inactive, Mtb FBA inh conf 138 and GDH-TPI counter-2 123.
CCCCNC(=O)c1cc2cc(OC)ccc2[nH]1 was read as UGM FP inh inactive, Mtb betalactam inactive, Rv3671c protease inactive, FBA Mtb inh 49, GDH-TPI counter-1 inactive, FadD28 FP inh inactive, Mtb FBA inh conf inactive and GDH-TPI counter-2 inactive.
Screening CCOc1ccc(-n2nc(C(=O)NCCOC)c3ccccc3c2=O)cc1 returned UGM FP inh inactive, Mtb betalactam inactive, Rv3671c protease inactive, FBA Mtb inh 67.5, GDH-TPI counter-1 inactive, FadD28 FP inh inactive, Mtb FBA inh conf active and GDH-TPI counter-2 191.1.

Screening data as filed in PubChem.
